The source of these data is PubChem BioAssay.

Calls of active or inactive are those of the source. Unless noted, how the calls were made is not given here.

The nature of experiment [1]: compounds binding Alexa647 anti-His antibody – biochemical, small-molecule microarray, 635 nm fluorescence, artefact control for SMM control protein annotation, primary screen (AID 1128).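 Further: score merges feature fluorescence with signal-to-noise for each printed compound spot.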 Conditions: higher = more signal.
For experiment [2], the system named is Human papillomavirus type 1a E7 protein (residues 1-88). Put plainly: HPV1a E7 small-molecule binders, primary screen, biochemical, small-molecule microarray, residues 1-88, 635 nm (AID 1129). The note with it: small-molecule microarray binding, fluorescence 635 nm; higher = more signal.
Experiment [3] deals with Focal adhesion kinase 1 (Homo sapiens) (UniProt Q05397). Put plainly: PTK2 protein binding on printed compound slides – biochemical, small-molecule microarray, 635/667 nm fluorescence, BSA, DTT, primary screen (AID 1130).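 Further: composite of spot emission at 667 nm and signal to noise over triplicate slides.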 The note with it: 635 nm fluorescence, higher = more signal.
In experiment [4] the test system is Fibrinogen (Alexa647-labelled). The experiment is described as follows: Alexa647-fibrinogen binding to printed small molecules – biochemical, small-molecule microarray, 635/667 nm fluorescence, artefact control for SMM control-protein annotation, profiling panel (AID 1131).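 Further: z-score merges 667 nm fluorescence with per-spot signal-to-noise over triplicate slides.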 The note with it: fibrinogen-A647 binding fluorescence, higher = more signal.
In experiment [5] the target is Follistatin (Homo sapiens) (UniProt P19883). Put plainly: FST protein binding to printed compounds – biochemical, small-molecule microarray, 635/667 nm fluorescence, primary screen (AID 1132). Conditions: 635 nm fluorescence, higher = more signal.
The target in experiment [6] is Fibroblast growth factor 2 (Homo sapiens) (UniProt P09038). Put plainly: basic fibroblast growth factor binding to printed compounds – biochemical, small-molecule microarray, 635/667 nm fluorescence, primary screen (AID 1133). Conditions: FGF2, fluorescence 635/667, higher = more signal.
Experiment [7] in a line: JC-1 mitochondrial potential readout, lung cancer cells – cell-based, A549, JC-1 fluorescence, basal, 24 h, 100 nL, profiling panel (AID 1138).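 Further: A549 lung adenocarcinoma cells under basal conditions with no added stimulus; test concentration not given here.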 Conditions: higher = more signal.
A further experiment relates to Lefty1. Put plainly: Lefty1 protein binding to printed compounds – biochemical, small-molecule microarray, 635/667 nm fluorescence, primary screen (AID 1139). The note with it: fluorescence 635/667, higher = more signal.
Experiment [8] has as its system wheat germ agglutinin (Triticum aestivum), Alexa647-labelled. The experiment is described as follows: Alexa647-WGA lectin binding to printed small molecules – biochemical, small-molecule microarray, 635/667 nm fluorescence, artefact control for SMM control-protein annotation, profiling panel (AID 1140).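 Further: score merges 667 nm feature emission with signal to noise over triplicate slides.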 The note with it: WGA-A647 binding, 635 nm fluorescence, higher = more signal.

For experiment [9], the target named is Luciferin 4-monooxygenase (Photinus pyralis) (UniProt P08659). The experiment is described as follows: inhibition of purified Photinus pyralis luciferase – biochemical, luminescence, purified enzyme, 2006 set, primary screen (AID 1141).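 Further: cell-free assay with purified firefly luciferase at 100 ng per well in PBS; test concentration not given here.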 The note with it: purified firefly luciferase, SteadyGlo luminescence, 30 min; higher = more signal, called active from +8 up or from −8 down.

For experiment [10], the system named is Wnt5a (protein binding on small-molecule microarray). The experiment is described as follows: small molecules binding Wnt5a protein – biophysical, small-molecule microarray, 635/667 nm fluorescence, primary screen (AID 1142).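 Further: fluorescence read at 667 nm with signal to noise per printed feature.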 The note with it: 635 nm fluorescence, higher = more signal.
The nature of experiment [11]: ATP-based viability of Huh7 replicon cells – cell-based, CellTiter-Glo luminescence, basal, 48 h, cytotoxicity control for HCV replication inhibitor project, primary screen (AID 1143).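 Further: Huh7 hepatoma cells carrying a hepatitis C replication reporter with no stimulus; test concentration not given here.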 Conditions: higher = more signal, called active from +8 up or from −8 down. A general note: In antiviral work, replicon cells carry a viral genome segment that copies itself.
Experiment [12] can be described thus: Pseudomonas biofilm growth suppression – PAO1 strain, BacTiter-Glo luminescence, LB-PBS, primary screen (AID 1144). Conditions: P. aeruginosa PAO1 biofilm, 12 h, higher = more signal.
Experiment [13] can be described thus: basal CRE-LacZ reporter activity in PC12 – cell-based, unstimulated, primary screen (AID 1145). Conditions: no forskolin, luminescence, 4.5 h, higher = more signal, called active from +8 up or from −8 down.
Experiment [14] in a line: forskolin-driven CRE-LacZ activity in PC12 – cell-based, CRE-LacZ reporter, forskolin-stimulated, primary screen (AID 1146).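 Further: PC12 cells with 6xCRE LacZ reporter stimulated by forskolin 10 µM; beta-galactosidase reporter signal reflecting CREB driven transcription.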 The note with it: luminescence, 4.5 h, higher = more signal, called active from +8 up or from −8 down.
Experiment [15] deals with Streptavidin (Streptomyces avidinii) (UniProt P22629). The experiment is described as follows: compounds binding control protein streptavidin – biophysical, small-molecule microarray, 635/667 nm fluorescence, artefact control for SMM compound annotation, primary screen (AID 1147).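 Further: signal reflects streptavidin binding to arrayed compounds as a control protein.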 Conditions: higher = more signal.
A short description of experiment [16]: probe aInhba binding on compound microarray – biochemical, small-molecule microarray, 635/667 nm fluorescence, primary screen (AID 1148).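 Further: score merges 667nm spot fluorescence with signal-to-noise for antibody binding to printed compounds.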 Conditions: higher = more signal.
The target in experiment [17] is Torsin-1A (Homo sapiens) (UniProt O14656). Put plainly: TOR1A wild-type binding on microarray – cell lysate, small-molecule microarray, lysate, 635/667 nm, primary screen (AID 1149). The note with it: COS7 hTOR1A-WT lysate, 635 nm fluorescence, higher = more signal.
Experiment [18] shares this target. The experiment is described as follows: torsin A mutant lysate binding on microarrays – cell lysate, small-molecule microarray, COS7 lysate, 635/667 nm fluorescence, primary screen (AID 1150).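 Further: score pools 667 nm emission and signal to noise measuring lysate protein binding.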 Conditions: COS7 hTOR1A mutant lysate, 635 nm fluorescence, higher = more signal.
For experiment [19], the system named is Sonic hedgehog protein (Shh). Put plainly: Sonic hedgehog microarray binding compounds – biochemical, small-molecule microarray, 635/667 nm fluorescence, primary screen (AID 1151).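 Further: Shh protein binding to compounds spotted on small-molecule microarray slides; score combines spot fluorescence intensity with signal-to-noise across triplicate slides.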 The note with it: 635 nm fluorescence, higher = more signal.

Sequence of Torsin-1A (Homo sapiens) (O14656 whole entry, looked up): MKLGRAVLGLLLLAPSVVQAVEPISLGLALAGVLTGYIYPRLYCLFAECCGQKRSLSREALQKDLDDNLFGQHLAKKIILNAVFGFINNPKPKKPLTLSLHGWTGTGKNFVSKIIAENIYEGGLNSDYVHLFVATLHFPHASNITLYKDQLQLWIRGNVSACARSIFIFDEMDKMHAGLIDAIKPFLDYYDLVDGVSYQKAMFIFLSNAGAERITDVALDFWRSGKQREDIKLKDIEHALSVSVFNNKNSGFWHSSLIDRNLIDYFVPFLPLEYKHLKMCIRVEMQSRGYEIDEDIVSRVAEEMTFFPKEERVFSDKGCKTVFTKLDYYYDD
Sequence of Follistatin (Homo sapiens) (P19883 whole entry, looked up): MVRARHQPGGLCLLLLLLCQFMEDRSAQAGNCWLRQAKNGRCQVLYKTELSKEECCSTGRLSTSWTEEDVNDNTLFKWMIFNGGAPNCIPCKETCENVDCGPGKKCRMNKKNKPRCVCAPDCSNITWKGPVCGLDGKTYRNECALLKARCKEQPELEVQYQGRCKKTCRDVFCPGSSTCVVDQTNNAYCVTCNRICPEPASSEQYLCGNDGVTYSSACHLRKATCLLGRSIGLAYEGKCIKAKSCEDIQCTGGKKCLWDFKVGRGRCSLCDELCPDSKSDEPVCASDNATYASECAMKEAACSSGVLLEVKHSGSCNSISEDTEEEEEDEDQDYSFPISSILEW
Sequence of Fibroblast growth factor 2 (Homo sapiens) (P09038 whole entry, looked up): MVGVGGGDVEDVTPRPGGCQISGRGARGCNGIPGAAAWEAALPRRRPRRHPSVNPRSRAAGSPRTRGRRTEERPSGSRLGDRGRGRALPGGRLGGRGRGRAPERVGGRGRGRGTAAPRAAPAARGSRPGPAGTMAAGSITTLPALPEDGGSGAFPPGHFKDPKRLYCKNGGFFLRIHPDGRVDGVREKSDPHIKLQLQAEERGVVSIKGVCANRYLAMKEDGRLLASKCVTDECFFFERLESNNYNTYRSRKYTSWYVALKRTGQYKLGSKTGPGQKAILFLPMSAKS
Sequence of Streptavidin (Streptomyces avidinii) (P22629 whole entry, looked up): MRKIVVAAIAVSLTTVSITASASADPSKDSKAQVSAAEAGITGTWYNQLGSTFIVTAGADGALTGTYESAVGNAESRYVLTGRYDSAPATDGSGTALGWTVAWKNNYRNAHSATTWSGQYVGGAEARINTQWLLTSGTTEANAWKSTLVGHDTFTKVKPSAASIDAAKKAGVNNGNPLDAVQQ
Sequence of Focal adhesion kinase 1 (Homo sapiens) (Q05397 whole entry, looked up): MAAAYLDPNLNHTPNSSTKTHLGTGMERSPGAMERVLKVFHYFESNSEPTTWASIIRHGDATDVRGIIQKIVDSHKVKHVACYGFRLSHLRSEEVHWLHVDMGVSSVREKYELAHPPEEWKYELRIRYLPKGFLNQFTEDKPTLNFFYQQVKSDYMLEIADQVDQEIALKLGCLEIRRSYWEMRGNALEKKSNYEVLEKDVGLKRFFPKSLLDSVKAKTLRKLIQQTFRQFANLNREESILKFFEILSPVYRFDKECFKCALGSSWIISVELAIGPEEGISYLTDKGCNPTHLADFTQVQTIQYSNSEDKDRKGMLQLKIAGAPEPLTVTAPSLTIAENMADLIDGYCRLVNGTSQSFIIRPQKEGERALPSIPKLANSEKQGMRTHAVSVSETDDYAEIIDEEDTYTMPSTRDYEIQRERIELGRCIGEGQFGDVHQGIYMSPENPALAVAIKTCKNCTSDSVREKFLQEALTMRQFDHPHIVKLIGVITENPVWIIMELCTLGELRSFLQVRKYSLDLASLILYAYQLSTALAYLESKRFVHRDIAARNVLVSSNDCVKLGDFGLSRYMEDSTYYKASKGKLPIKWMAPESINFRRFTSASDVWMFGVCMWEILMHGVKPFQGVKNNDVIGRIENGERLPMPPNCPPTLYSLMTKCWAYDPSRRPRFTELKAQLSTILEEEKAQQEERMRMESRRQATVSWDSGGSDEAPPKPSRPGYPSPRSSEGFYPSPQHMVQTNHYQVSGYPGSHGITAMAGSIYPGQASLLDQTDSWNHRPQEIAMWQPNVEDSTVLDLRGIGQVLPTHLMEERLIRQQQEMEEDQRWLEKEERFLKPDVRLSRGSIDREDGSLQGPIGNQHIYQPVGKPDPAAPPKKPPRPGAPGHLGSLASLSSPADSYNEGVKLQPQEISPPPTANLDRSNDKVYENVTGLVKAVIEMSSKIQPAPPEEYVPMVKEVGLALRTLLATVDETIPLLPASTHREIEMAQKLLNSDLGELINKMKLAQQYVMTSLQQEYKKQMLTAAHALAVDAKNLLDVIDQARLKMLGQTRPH
Sequence of Luciferin 4-monooxygenase (Photinus pyralis) (P08659 whole entry, looked up): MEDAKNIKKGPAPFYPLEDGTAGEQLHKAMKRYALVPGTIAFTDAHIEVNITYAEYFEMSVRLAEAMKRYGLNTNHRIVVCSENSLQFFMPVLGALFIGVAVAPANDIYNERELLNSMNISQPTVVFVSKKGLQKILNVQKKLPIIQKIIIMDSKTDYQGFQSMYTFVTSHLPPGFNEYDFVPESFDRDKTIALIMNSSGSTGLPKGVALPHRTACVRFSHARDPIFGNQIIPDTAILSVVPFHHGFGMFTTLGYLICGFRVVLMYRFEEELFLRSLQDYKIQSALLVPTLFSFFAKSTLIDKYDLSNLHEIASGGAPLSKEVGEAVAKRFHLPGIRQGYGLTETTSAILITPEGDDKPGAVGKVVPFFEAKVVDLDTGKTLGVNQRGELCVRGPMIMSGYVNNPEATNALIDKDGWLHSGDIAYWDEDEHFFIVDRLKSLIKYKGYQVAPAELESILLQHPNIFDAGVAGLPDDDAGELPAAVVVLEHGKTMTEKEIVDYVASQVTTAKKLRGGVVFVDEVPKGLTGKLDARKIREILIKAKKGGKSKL

In the case of `O=C(NN=C1C[C@@H](O)[C@@H](O)[C@@H]2[C@@H]3C(=O)N(c4cccc(Oc5ccccc5)c4)C(=O)[C@@H]3CC[C@H]12)OCc1ccccc1`, the composite z-score was 1.22 in experiment [1]; 0.116 in experiment [2]; -0.294 in experiment [3]; 0.906 in experiment [4]; 0.165 in experiment [5]; 0.237 in [6]. Further, the composite z-score in the experiment on Lefty1 is 0.168; in [8], 0.557; in experiment [10], -0.132; in experiment [15] it was 1.68; in experiment [16] it was -0.128; with Torsin-1A (Homo sapiens) [17] it was 0.0142. Moreover, the values for the composite z-score (with Torsin-1A (Homo sapiens) [18]; in experiment [19]) were -0.104 and -0.689, respectively. The z-score was -1.25 in experiment [7]; 1.26 (inactive) in [9]; -1.24 (inactive) in experiment [11]; 1.3 (inactive) in [12]; -0.0199 (inactive) in experiment [13]; 0.0693 (inactive) in experiment [14].
Take `COCC(=C=CC[C@@H](O)c1ccccc1OCCO)CCO`: the composite z-score in experiment [1] was 0.0272; in experiment [2], 0.534; in [3] it was 0.208; in [4] it was 0.664; in experiment [5], 0.768; in [6] it was 1.46. Moreover, the composite z-score in the experiment with Lefty1 was 0.409; in experiment [8], -0.0571; in experiment [10], 0.0554; in experiment [15], -0.174; in experiment [16], -0.0074; with Torsin-1A (Homo sapiens) [17] it was 0.635. In addition, the composite z-score with Torsin-1A (Homo sapiens) [18] was 0.518; in experiment [19], 0.156. Also, the z-score is 1.51 in experiment [7]; -2.02 (inactive) in experiment [9]; 0.0309 (inactive) in [11]; -0.118 (inactive) in [12]; 0.914 (inactive) in experiment [13]; -0.732 (inactive) in [14].
As to `CN(C)CCCNC(=O)[C@@H]1c2ccccc2C(=O)N(Cc2cc(F)cc(C(F)(F)F)c2)[C@H]1c1ccc(CO)cc1`, the composite z-score was 0.77 in [1]; 1.07 in [2]; -0.0288 in experiment [3]; 0.216 in [4]; 1.28 in experiment [5]; 0.309 in experiment [6]. Besides, the composite z-score is -0.271 in the experiment with Lefty1; 0.039 in experiment [8]; 0.095 in [10]; -0.621 in [15]; -0.0849 in [16]; 0.65 with Torsin-1A (Homo sapiens) [17]. Moreover, the composite z-score with Torsin-1A (Homo sapiens) [18] was -0.348; in [19] it was 0.388. The z-score in experiment [7] was -0.00183; in experiment [9], 0.0764 (inactive); in experiment [11] it was -1.77 (inactive); in experiment [12], -0.101 (inactive); in experiment [13] it was 0.351 (inactive); in experiment [14] it was 0.159 (inactive).
In the case of `C[C@H](c1ccccc1)N1C(=O)[C@H]2[C@H]3[C@H](O)[C@H](O)CC(=O)[C@@H]3CC[C@H]2C1=O`, the composite z-score in [1] is 0.62; in [2], -0.0909; in experiment [3] it was 0.0546; in experiment [4], 0.436; in experiment [5], 0.469; in [6], 0.51. For the same molecule, the composite z-score with Lefty1 was 0.515; in [8], 0.286; in experiment [10], 0.507; in experiment [15], 0.239; in [16], -0.0059; with Torsin-1A (Homo sapiens) [17], 0.458. Also, the composite z-score with Torsin-1A (Homo sapiens) [18] is 0.208; in experiment [19] it was 0.694. Also, the z-score in experiment [7] was 0.47; in experiment [9] it was 0.569 (inactive); in [11] it was -1.37 (inactive); in [12], 0.00143 (inactive); in experiment [13], -0.885 (inactive); in experiment [14], -0.997 (inactive).
`CCOC(=O)CCN1C(=O)[C@H]2[C@H]3[C@H](O)[C@H](O)CC(=NOCc4ccccc4)[C@@H]3CC[C@H]2C1=O`: the composite z-score in experiment [1] was -0.261; in experiment [2] it was 0.717; in experiment [3], 0.163; in [4], 0.983; in experiment [5], 0.722; in experiment [6], 0.383. Besides, the composite z-score in the experiment with Lefty1 was 0.963; in experiment [8], -0.0855; in [10], -0.0682; in experiment [15] it was 0.115; in experiment [16], -0.186; with Torsin-1A (Homo sapiens) [17], 0.434. Also, the values for the composite z-score (with Torsin-1A (Homo sapiens) [18]; in experiment [19]) were 0.496 and 0.612, respectively. The z-score in experiment [7] was -0.217; in experiment [9] it was 0.883 (inactive); in experiment [11] it was -1.25 (inactive); in experiment [12] it was 0.324 (inactive); in experiment [13] it was -0.294 (inactive); in experiment [14], 0.0433 (inactive).
